The target of assay [1] is T1, Ephrin type-B receptor 2 (Homo sapiens) (UniProt P29323).
T1 sequence (whole entry): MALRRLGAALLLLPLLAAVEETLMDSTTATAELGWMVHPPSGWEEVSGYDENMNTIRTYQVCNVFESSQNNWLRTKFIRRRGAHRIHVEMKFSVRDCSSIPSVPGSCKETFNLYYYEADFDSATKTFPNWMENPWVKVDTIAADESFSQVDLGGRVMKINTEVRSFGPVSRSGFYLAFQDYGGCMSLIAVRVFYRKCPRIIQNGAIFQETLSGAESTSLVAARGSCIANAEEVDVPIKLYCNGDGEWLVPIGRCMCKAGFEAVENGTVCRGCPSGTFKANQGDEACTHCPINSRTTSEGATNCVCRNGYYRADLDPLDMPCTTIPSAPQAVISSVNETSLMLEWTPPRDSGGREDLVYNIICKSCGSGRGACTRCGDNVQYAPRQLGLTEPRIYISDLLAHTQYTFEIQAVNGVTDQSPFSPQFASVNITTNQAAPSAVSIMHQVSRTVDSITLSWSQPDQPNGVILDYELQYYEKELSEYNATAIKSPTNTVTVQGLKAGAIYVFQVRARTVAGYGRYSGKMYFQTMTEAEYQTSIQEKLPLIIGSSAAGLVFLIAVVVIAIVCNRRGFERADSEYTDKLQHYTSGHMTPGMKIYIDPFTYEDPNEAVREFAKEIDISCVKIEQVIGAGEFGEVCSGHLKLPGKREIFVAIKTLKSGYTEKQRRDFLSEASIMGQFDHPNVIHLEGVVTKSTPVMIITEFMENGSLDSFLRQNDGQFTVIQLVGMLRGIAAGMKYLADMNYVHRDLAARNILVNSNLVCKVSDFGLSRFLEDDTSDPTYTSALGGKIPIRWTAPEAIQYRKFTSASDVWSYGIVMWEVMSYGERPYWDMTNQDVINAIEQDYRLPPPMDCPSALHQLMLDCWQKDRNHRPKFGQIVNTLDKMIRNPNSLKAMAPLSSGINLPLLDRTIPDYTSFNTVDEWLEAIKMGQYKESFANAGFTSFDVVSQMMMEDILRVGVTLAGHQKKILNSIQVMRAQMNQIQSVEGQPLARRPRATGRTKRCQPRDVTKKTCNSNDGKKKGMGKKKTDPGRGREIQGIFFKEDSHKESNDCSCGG
The following applies: at 1 µM.

Assay [2] deals with T2, Ephrin type-B receptor 3 (Homo sapiens) (UniProt P54753).
T2 sequence (whole entry): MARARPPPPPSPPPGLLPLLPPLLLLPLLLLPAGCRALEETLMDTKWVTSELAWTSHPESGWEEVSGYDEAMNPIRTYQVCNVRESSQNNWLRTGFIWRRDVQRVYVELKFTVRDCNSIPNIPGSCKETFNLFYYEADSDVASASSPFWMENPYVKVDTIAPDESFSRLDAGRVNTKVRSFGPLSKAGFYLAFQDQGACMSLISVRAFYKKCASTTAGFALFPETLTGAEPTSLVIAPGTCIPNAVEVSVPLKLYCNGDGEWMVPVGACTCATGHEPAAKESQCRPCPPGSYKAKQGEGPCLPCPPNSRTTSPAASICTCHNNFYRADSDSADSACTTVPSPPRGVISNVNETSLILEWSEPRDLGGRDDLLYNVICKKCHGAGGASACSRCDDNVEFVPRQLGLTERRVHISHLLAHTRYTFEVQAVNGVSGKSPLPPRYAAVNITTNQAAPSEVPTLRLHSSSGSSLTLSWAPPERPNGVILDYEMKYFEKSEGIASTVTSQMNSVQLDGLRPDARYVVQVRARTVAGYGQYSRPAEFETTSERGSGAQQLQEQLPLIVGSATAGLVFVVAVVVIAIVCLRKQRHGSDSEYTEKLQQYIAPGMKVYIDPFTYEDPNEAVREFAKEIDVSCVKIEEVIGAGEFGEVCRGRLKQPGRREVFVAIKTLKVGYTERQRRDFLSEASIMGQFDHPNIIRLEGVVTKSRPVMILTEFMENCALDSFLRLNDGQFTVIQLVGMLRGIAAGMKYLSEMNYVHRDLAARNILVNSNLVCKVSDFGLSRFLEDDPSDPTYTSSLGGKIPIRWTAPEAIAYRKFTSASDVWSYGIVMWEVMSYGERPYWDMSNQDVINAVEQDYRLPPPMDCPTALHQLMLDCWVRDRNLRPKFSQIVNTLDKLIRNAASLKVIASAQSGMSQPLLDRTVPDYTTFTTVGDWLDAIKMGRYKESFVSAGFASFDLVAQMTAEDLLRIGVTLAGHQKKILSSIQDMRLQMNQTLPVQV
The following applies: at 0.1 µM.

In assay [3] the target is T2, Ephrin type-B receptor 3 (Homo sapiens). The conditions noted are these: at 1 µM.
The target in assay [4] is T3, Ephrin type-B receptor 4 (Homo sapiens) (UniProt P54760).
T3 sequence (whole entry): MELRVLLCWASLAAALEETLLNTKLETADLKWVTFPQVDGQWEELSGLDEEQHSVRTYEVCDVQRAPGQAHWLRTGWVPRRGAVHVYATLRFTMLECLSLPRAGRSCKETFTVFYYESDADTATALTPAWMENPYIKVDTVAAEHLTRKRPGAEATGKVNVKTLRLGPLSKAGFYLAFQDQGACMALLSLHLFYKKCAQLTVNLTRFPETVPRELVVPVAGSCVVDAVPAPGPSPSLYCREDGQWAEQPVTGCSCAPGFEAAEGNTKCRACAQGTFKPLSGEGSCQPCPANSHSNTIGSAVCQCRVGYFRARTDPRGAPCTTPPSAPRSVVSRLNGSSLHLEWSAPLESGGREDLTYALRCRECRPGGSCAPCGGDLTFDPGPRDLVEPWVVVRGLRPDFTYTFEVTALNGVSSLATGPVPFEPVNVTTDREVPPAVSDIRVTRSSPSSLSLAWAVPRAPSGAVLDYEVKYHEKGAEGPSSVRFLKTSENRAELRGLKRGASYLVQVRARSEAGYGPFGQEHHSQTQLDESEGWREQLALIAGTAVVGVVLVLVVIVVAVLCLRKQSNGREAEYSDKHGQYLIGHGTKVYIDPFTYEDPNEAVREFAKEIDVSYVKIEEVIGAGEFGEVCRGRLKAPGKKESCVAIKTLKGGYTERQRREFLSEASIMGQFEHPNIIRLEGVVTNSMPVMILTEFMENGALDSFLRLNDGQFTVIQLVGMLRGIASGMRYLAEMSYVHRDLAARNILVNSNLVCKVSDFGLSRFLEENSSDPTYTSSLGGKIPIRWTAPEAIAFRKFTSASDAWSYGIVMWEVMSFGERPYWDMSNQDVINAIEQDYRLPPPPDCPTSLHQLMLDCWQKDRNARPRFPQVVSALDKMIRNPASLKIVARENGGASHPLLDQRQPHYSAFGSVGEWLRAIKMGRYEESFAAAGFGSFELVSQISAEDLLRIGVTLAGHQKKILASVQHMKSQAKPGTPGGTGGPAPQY
The conditions noted are these: at 0.1 µM.

For assay [5], the target named is T3, Ephrin type-B receptor 4 (Homo sapiens). The conditions noted are these: at 1 µM.
For assay [6], the target named is Receptor tyrosine-protein kinase erbB-2 (Homo sapiens) (UniProt P04626). The following applies: at 0.1 µM.
Assay [7] shares this target. The conditions noted are these: at 1 µM.
The target in assay [8] is Receptor tyrosine-protein kinase erbB-4 (Homo sapiens) (UniProt Q15303). The conditions noted are these: at 0.1 µM.
Receptor tyrosine-protein kinase erbB-4 (Homo sapiens), sequence (Q15303 whole entry): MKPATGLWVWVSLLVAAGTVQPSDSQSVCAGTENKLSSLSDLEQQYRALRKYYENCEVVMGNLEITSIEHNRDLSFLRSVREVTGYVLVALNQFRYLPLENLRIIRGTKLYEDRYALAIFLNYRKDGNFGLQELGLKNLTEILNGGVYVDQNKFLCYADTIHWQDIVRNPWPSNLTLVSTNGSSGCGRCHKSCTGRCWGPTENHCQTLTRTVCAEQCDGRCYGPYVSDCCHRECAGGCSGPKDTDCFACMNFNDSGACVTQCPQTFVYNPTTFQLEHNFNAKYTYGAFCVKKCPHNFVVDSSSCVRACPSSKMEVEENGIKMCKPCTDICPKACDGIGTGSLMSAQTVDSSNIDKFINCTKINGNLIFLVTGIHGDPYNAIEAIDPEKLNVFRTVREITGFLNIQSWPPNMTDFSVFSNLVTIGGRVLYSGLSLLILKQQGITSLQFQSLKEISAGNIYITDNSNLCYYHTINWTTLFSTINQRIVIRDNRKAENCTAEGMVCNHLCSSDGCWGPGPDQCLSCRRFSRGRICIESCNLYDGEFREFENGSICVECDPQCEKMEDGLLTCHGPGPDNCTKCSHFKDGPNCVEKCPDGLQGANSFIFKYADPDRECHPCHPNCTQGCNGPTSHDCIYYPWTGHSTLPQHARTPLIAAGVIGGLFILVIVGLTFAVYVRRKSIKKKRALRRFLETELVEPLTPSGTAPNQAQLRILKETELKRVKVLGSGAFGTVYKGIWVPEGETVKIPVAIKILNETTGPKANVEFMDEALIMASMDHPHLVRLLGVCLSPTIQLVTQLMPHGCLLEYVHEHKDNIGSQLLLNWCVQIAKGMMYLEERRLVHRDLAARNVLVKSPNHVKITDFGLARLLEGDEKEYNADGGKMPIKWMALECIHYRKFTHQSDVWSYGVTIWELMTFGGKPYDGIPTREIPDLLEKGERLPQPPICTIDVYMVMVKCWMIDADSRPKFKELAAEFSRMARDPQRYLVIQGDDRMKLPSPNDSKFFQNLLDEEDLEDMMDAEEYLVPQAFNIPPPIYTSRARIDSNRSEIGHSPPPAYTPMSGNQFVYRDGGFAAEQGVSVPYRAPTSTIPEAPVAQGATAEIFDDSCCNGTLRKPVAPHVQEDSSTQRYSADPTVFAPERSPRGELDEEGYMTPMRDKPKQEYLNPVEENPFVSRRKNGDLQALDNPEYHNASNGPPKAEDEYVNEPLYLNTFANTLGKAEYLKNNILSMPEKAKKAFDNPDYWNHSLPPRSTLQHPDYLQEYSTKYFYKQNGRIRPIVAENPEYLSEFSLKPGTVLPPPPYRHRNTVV
Assay [9] has the same target. The conditions noted are these: at 1 µM.
Assay [10] has as its target Tyrosine-protein kinase Fer (Homo sapiens) (UniProt P16591). The following applies: at 0.1 µM.
Assay [11] has the same target. The conditions noted are these: at 1 µM.
In assay [12] the target is Tyrosine-protein kinase Fes/Fps (Homo sapiens) (UniProt P07332). The conditions noted are these: at 0.1 µM.
Tyrosine-protein kinase Fes/Fps (Homo sapiens), sequence (P07332 whole entry): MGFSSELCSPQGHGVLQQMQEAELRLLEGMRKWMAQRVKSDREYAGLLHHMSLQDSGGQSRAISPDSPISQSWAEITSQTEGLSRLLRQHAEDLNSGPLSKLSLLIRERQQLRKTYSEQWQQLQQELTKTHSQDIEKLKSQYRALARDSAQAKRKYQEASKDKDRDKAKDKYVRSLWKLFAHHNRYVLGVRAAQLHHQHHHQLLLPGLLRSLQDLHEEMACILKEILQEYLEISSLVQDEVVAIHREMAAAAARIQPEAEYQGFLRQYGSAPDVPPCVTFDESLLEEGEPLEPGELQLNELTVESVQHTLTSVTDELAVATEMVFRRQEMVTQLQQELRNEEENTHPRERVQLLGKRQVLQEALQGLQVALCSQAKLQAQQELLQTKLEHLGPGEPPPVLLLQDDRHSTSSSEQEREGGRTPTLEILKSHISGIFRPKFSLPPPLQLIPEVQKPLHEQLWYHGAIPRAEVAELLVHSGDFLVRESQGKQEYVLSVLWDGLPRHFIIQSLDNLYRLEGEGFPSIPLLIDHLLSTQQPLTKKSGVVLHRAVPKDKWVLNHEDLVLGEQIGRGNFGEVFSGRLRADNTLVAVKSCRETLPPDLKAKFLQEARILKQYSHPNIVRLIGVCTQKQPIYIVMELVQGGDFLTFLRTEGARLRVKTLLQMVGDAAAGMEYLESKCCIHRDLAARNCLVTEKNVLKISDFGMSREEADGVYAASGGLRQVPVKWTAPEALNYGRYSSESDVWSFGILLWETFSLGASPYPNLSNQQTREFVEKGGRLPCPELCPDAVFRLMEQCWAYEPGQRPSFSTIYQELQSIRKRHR
Assay [13] has the same target. The following applies: at 1 µM.
Assay [14] deals with Fibroblast growth factor receptor 1 (Homo sapiens) (UniProt P11362). The conditions noted are these: at 0.1 µM.
Fibroblast growth factor receptor 1 (Homo sapiens), sequence (P11362 22-822 limits assumed): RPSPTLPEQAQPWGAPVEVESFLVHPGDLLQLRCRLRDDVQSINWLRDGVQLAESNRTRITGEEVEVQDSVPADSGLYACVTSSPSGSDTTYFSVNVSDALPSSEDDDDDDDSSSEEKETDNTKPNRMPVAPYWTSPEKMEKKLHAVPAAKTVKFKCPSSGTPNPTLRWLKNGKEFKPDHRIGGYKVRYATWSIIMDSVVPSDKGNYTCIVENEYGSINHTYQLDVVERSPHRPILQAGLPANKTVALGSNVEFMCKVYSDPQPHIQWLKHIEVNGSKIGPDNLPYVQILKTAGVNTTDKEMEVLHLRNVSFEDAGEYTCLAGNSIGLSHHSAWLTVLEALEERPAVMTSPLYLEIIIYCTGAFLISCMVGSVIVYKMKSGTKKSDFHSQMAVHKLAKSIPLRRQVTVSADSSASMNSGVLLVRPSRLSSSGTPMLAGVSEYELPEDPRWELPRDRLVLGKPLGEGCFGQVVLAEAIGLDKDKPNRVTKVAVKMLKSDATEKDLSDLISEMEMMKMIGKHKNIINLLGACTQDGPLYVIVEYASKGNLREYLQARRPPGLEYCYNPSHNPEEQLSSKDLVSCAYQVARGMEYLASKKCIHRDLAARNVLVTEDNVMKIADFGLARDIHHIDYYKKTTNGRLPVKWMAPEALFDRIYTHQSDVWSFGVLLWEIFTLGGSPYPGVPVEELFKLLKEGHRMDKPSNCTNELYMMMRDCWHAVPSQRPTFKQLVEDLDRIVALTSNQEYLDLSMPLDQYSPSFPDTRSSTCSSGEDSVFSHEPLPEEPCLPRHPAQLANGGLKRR
Assay [15] has the same target. The conditions noted are these: at 1 µM.
The target of assay [16] is Fibroblast growth factor receptor 2 (Homo sapiens) (UniProt P21802). The conditions noted are these: at 0.1 µM.
For assay [17] the target is unchanged. The conditions noted are these: at 1 µM.
In assay [18] the target is Fibroblast growth factor receptor 3 (Homo sapiens) (UniProt P22607). The following applies: at 0.1 µM.
Fibroblast growth factor receptor 3 (Homo sapiens), sequence (P22607 23-806 limits assumed): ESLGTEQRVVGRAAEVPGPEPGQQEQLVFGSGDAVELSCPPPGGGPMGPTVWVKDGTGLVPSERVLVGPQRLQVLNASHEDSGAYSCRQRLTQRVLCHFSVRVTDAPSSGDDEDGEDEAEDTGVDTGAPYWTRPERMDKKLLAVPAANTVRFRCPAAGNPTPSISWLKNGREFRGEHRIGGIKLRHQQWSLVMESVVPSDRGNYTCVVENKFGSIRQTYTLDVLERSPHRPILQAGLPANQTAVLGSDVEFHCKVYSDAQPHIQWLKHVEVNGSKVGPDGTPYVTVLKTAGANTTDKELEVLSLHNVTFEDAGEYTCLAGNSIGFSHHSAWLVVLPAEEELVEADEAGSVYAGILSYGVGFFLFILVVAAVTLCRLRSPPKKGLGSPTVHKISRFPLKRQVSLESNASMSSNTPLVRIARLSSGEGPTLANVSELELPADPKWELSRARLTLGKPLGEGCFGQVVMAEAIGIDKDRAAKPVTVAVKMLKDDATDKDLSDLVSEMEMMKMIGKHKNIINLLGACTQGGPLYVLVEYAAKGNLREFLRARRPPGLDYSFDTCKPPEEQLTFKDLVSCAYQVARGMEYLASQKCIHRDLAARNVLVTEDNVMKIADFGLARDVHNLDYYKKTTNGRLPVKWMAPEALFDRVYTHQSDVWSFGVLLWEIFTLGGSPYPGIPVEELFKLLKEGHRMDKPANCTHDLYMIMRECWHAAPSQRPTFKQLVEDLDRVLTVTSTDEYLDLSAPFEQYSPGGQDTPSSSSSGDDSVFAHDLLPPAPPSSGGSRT
The target is the same in assay [19]. The following applies: at 1 µM.
Assay [20] concerns the target Fibroblast growth factor receptor 4 (Homo sapiens) (UniProt P22455). The conditions noted are these: at 0.1 µM.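 Note: values are mean percent inhibition of FGFR4.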

The term inhibition denotes the relative decrease from the control value, in per cent.

Tyrosine-protein kinase Fer (Homo sapiens), sequence (P16591 whole entry, looked up): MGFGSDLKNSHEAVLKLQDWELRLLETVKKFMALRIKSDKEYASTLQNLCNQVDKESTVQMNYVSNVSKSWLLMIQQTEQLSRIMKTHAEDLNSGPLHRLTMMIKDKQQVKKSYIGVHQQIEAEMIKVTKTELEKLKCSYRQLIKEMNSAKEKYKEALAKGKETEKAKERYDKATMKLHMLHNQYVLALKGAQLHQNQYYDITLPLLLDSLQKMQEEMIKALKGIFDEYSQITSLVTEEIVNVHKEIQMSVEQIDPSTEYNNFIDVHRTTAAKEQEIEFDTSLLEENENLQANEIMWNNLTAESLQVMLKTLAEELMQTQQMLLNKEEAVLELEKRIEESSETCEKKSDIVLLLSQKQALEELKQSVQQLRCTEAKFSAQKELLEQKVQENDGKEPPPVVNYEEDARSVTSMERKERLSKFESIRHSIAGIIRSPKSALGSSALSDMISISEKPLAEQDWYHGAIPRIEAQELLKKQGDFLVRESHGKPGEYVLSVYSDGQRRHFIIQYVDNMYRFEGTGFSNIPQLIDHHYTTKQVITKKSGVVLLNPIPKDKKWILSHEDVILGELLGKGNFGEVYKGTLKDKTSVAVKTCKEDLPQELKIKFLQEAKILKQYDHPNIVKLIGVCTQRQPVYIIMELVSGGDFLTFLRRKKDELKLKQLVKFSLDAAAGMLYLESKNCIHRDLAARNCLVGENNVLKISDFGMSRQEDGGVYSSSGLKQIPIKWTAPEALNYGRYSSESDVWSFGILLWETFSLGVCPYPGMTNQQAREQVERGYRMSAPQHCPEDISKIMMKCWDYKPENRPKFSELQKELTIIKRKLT

On to `COc1ccc(C2=C(N3CCc4ccccc43)C(=O)NC2=O)cc1`, for which the inhibition in assay [1] amounted to 11.3%; in assay [2], 3.73%; in assay [3], 6.05%; in assay [4] it was 3.74%; in [5] it was 4.2%; in assay [6], 4.12%. Also, the inhibition in [7] was found to be 2.07%; in [8], 8.75%; in [9], 12.9%; in assay [10], 5.39%; in [11] it was 4.91%; in assay [12] it was 3.03%. In addition, the inhibition in assay [13] worked out at 5.04%; in [14], 4.17%; in assay [15], 8.02%; in [16] it was 4.11%; in assay [17] it was 6.4%; in [18], 8.71%. The inhibition was 8.26% in assay [19] and 2.43% in assay [20].

As to `O=C1NC(=O)C(c2cccc(Cl)c2)=C1Nc1ccc(Cl)c(C(=O)O)c1`, the inhibition in assay [1] is 3.04%; in assay [2] it was 10.6%; in [3], 4.29%; in [4], 0.79%; in assay [5], 0.05%; in assay [6] it was 2.66%. The inhibition is 1.74% in assay [7]; 7.3% in assay [8]; 10% in assay [9]; 3.46% in assay [10]; 2.51% in assay [11]; 2.13% in assay [12]. Also, the inhibition in assay [13] is 2.52%; in assay [14] it was 3.46%; in assay [15] it was 16.2%; in assay [16], 8.43%; in assay [17], 20.6%; in assay [18], 6.79%. The values for the inhibition in assay [19] and in [20] were 24.8% and -1.89%, respectively.

For the compound `O=C(Nc1n[nH]c2nc(-c3ccc(O)cc3)c(Br)cc12)C1CC1`, the inhibition in assay [1] was determined as 37.8%; in assay [2] it was 9.61%; in assay [3], 5.92%; in [4], 7.91%; in assay [5], 28.8%; in [6] it was 2.58%. Further, the inhibition in assay [7] was 4.82%; in assay [8], 14.9%; in assay [9] it was 22%; in assay [10], 3.43%; in assay [11] it was 7.42%; in [12], 3.04%. Besides, the inhibition turned out to be 3.83% in assay [13]; 7.1% in assay [14]; 21.4% in assay [15]; 7.18% in assay [16]; 17.9% in [17]; 8.23% in assay [18]. The inhibition in assay [19] is 12.5%; in [20], 0.04%.

Take `CN(C)CCCNc1nccc(-c2c(-c3ccc(F)cc3)nn3cc(C(F)(F)F)ccc23)n1`: the inhibition in assay [1] is 19.7%; in [2] it was 0.41%; in assay [3], -0.85%; in [4] it was -2.73%; in [5] it was 0.9%; in assay [6], 0.46%. The inhibition in [7] was -1.57%; in [8] it was 0.88%; in assay [9], -0.51%; in [10] it was 1.94%; in [11], 1.37%; in [12], 0.87%. In addition, the inhibition is 1.2% in [13]; 0.95% in assay [14]; 0.04% in [15]; -2.72% in [16]; 0.99% in assay [17]; -1.5% in [18]. Also, the inhibition is -0.97% in assay [19] and -3.68% in [20].

The values above are taken from ChEMBL document CHEMBL1961873, “Compounds: GSK PKIS; Assays: Nanosyn kinase panel” (2012).
